Screening data from PubChem.
This is one part of a sample in which hits are shown more often than they occur.
Ba CapD inh: blocks the Bacillus anthracis CapD enzyme. purified CapD enzyme, fluorescence intensity read-out; hits give low values. z-score (test concentration not listed). hit rate 0.23% among 140,000; in the data active = z-score mostly below about -2.9, no sharp cut-off; inactive = mostly above about -1.9
* marks the source's active call; other numbers are inactive results; ! = not confirmed by another sample.

SMILES	Ba CapD inh
CS(=O)(=O)C1=NN2C(=N)/C(=C\c3ccco3)C(=O)N=C2S1	0.885
CCCOc1ccc(Cl)cc1C(=O)O	-0.655
CN(C)c1nc2nonc2nc1Nc1ccc(F)cc1	-5.19*
NCCc1c[nH]c2ccccc12	1.51
COC(=O)c1ccc(Br)o1	0.405
CCCCSc1nnc2n(-c3ccccc3OC)c(=O)c3c(n12)-c1ccccc1CC31CCCCC1	0.345
O=C(Nc1ccc(F)cc1F)c1ccc(COc2c(F)c(F)cc(F)c2F)o1	-0.125
CSC1=NC(C)=C(C(=O)Nc2ccccc2)C2(CCCCC2)C1C(N)=O (stereo unspecified)	-0.795
O=C(NN1S(=O)(=O)c2ccccc2S1(=O)=O)c1ccc(Br)cc1	0.285
COc1cc2nc(NC(=O)c3ccc(Cl)cc3)[nH]c(=O)c2cc1OC	0.95
CCCNC(=O)Cc1ncn[nH]1	1.89
Cc1coc2cc3oc(=O)c(CC(=O)N4CCCC4)c(C)c3cc12	5.25
O=C1Nc2ccccc2SC1C(C(=O)O)c1ccccc1 (stereo unspecified)	-0.315
CCOc1ccc(N2C(=O)CSC2c2ccccc2[N+](=O)[O-])cc1 (stereo unspecified)	0.285
CC(C)c1ccc(N2C(=O)C3N=NN(CC(=O)Nc4ccccc4)C3C2=O)cc1 (stereo unspecified)	0.22
Cc1ccc(CCNC(=O)C2CCN(c3nnc(-n4cccc4)s3)CC2)cc1	0.16
O=C(O)CSc1sc(=S)sc1SCC(=O)O	-4.99*
O=C(CSc1nc2ccc(NC(=O)CSc3nnnn3-c3ccccc3)cc2s1)Nc1ccccc1	0.065
COc1ccc(NC(C)=O)cc1C	6.2
CN1C(=O)/C(=C/c2cn(CC(=O)N3CCCC3)c3ccccc23)C(=O)NC1=S	-0.425
O=C(/C=C/c1ccco1)C1(O)CCCCC1	-5.62*
COC(CNC(=O)c1ccc(/C=C2/Sc3ccccc3N(Cc3cccc(C)c3)C2=O)cc1)OC	0.07
O=C(Nc1ccccc1C(=O)NN1S(=O)(=O)c2ccccc2S1(=O)=O)c1ccccc1Cl	0.09
CCc1ccc2c(c1)C1C=CCC1C(c1ccc(C(=O)O)cc1)N2 (stereo unspecified)	-1.05
FC(F)(F)c1cccc(-c2ccc3ccccc3n2)c1	-0.535
SMILES	Ba CapD inh
O=C1OC/C(=C(\O)c2ccc(Cl)cc2)C1=O	-5.44*
O=C(O)c1ccc2[nH]c3c(c2c1)CSCC3	-7.41*
CCN(CC)C(=O)Cn1c(S(=O)(=O)Cc2ccccc2)nc2ccccc21	-0.74
O=c1[nH]cnc2c1sc(=S)n2-c1ccccc1	-5.43*!
N#CC1=C(SCC(N)=O)NC(=O)CC1c1ccccc1 (stereo unspecified)	0.105
c1ccc(C2N3CCCN23)cc1 (stereo unspecified)	0.5
Cc1cc(C(F)(F)F)c2c(n1)sc1c(O)cc(=O)[nH]c12	5.8
O=CC12c3ccccc3C(c3ccccc31)C1C(=O)N(c3ccccc3Cl)C(=O)C12 (stereo unspecified)	0.56
COc1cccc(-n2nc(C(=O)N3CCC(C(N)=O)CC3)c3ccccc3c2=O)c1	0.5
CC(C)Oc1ccc(CN2CCC(N3C(=O)c4c(C(C)C)nc5ccccc5c4C3=O)C2)cc1 (stereo unspecified)	0.025
CC(C)S(=O)(=O)C1=NSC2=NC(=O)/C(=C\c3ccco3)C(=N)N21	-3.77*
CC(Sc1nc2ccccc2s1)C(=O)O (stereo unspecified)	0.095
O=c1[nH]c(-c2ccc(F)cc2)nc2c1sc(=S)n2-c1ccccc1	-0.26
Cc1ccc(-c2nc(C#N)c(NCCCN(C)C)o2)cc1	3.15
CCc1cc2c(=O)c(-c3ccc4c(c3)OCO4)c(C(F)(F)F)oc2c(CN(C)C)c1O	-4*
CN(Cc1ccccc1)c1nc(-c2ccccc2)cc(C(F)(F)F)n1	0.015
O=C(NC1CC1)c1ccc2c(c1)N(Cc1ccccc1)C(=O)CS2=O (stereo unspecified)	-0.59
C=CCNC(=O)c1ccc2c(=O)n(Cc3ccco3)c(=S)[nH]c2c1	0.375
O=S(=O)(c1cccc2nsnc12)N1CCCc2ccccc21	1.04
CCOc1cc(C2C(C(=O)OC)=CN(Cc3ccc(Cl)cc3)C=C2C(=O)OC)cc(Br)c1OC	58.7
CN(C)CCOC(=O)c1ccc2[nH]c3c(c2c1)CSCC3	39.4
CCOC(=O)c1cc(NC(=O)c2ccc(OC)cc2)c(=O)n2c1oc1ccccc12	0.01
O=S(=O)(Nc1ccccc1F)c1ccc2[nH]c3c(c2c1)CCCC3	-0.36
Cn1cncc1S(=O)(=O)/C(C#N)=N/Nc1ccc(OC(F)(F)F)cc1	-2.7
O=c1c2cccnc2nc(SCc2ccccc2F)n1Cc1ccccc1	1.01
SMILES	Ba CapD inh
C=CCc1cccc(Cl)c1OCCSc1ncccn1	0.195
O=C1c2sc3nnc(-c4ccccc4)c(=O)n3c2C(=O)N1c1ccc(Br)cc1	0.305
Cc1nc2sc(C(=O)Nc3ccc4ccccc4c3)c(N)c2c(C)c1Cl	1.19
CCOC(=O)c1c(C)cc(C)[nH]c1=S	-4.85*
CS(=O)(=O)c1ccc(COC(=O)c2ccccc2O)cc1	0.37
CC(C)(C)C1(C)OC(=O)C(=Cc2ccc(Br)o2)C(=O)O1 (stereo unspecified)	-5.07*
N/N=C(\CCC(=O)O)c1ccccc1	-0.035
Cc1ccc2c(=O)cc(-c3ccc(F)cc3)oc2c1	-0.205
COc1cc(/C=C2/C(=N)N3C(=NC2=O)SN=C3S(=O)(=O)C(C)C)cc(Cl)c1OC(=O)c1ccco1	-1.3
O=C(O)CCCC(=O)Nc1ccccc1Oc1ccccc1	-1.98*
CC1(C)OC(=O)C(=Cc2ccc(-c3ccccc3)o2)C(=O)O1	0.36
CCOC(=O)C1=C(O)c2ccccc2C1=O	0.15
CC1(C)Cc2c(c(=O)n(-c3ccccc3)c3ncnc(N)c23)CO1	-1.29
Nc1nc2nccnc2c(=O)[nH]1	86.1
CC(=O)NN1C(=O)/C(=C2\C(=O)N(C)c3ccccc32)SC1=S	-0.01
COc1cccc(C(=O)Nc2ccc(-c3cn4ccccc4n3)cc2)c1	0.02
CCOC(=O)c1c(C)c(-c2ccccc2)n(CC(=O)NCc2cccs2)c1C	0.23
O=C1CN(/N=C/c2ccc([N+](=O)[O-])o2)C(=O)N1	-0.945
N#CC(C#N)=C(N)Nc1cccc(Cl)c1	0.105
CCCCN(CC)Cc1ccc(CNC(=S)Nc2cccc(F)c2)o1	0.485
O=C1CC(=O)c2ccc3c4c(ccc1c24)C(=O)CC3=O	-5.06*
O=C(CSc1nnc(-c2ccccc2)c(-c2ccccc2)n1)Nc1ccc(F)cc1	-0.735
CCC1C/C(=C/c2ccco2)C(=O)/C(=C/c2ccco2)C1 (stereo unspecified)	-2.48
COc1ccc(C(=O)CSc2nnc(-c3ccco3)c(-c3ccco3)n2)cc1	0.2
O=C1S/C(=C\c2ccco2)C(=O)N1c1ccccc1	-2.41*
SMILES	Ba CapD inh
Cc1[nH]c2ccccc2c1CN1CCc2ccccc2C1	-0.08
N#C/C(=C\c1cccc(Cl)c1)C(=O)C1CC1	0.495
O=C(Nc1ccc(Oc2ccc(Cl)cc2)cc1)c1cc2ccc(O)cc2oc1=O	0.185
O=C(Nc1ccccc1)C(C(F)(F)F)C(F)(F)F	-3.58*
COc1ccc(C(=O)ON2C(=O)CCC2=O)cc1	-1.09
CCOC(=O)/C(C#N)=C(\C)c1ccc(NC(C)=O)cc1	-0.065
CCCCN(CC)Cc1ccc(CNC(=O)Nc2ccccc2)o1	-5.07*
O=C1C=CC(=O)C(c2ccc(C(=O)O)cc2)=C1	-7.98*
CCOC(=O)c1c([N+](=O)[O-])c(C)[nH]c(=O)c1C#N	-0.085
Cc1cc(C)c2c(=O)n(C(=O)c3ccc(Cl)cc3)sc2n1	-0.875
